Rows were chosen to be rich in hits. Some 5.5% of all compounds tested hit in one or more screens of this group.
FBPA coupling cs = coupling enzyme interference in Giardia aldolase counter-screen | activity change, negative = inhibition, % at 58.2 µM, hits read low | coupling enzyme system counterscreen, AmpLite Red fluorescence | 290,000 compounds, 0.67% hits; in the data active = activity change below about -30%
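First, compound is pin-transferred into glyceraldehyde-3-phosphate coupling-enzyme reagent at 57.5 uM final and held 10 min at RT. Next, substrate, coupling system and AmpLite Red are added. After 20 min RT, fluorescence (525/598 nm) is read.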
ELG1 DNA repair = blocks ELG1-dependent DNA repair in HEK293T cells. HEK293T ELG1-luciferase reporter, luminescence, 16 h; DNA damage induced by 5-fluorouridine. Potency, µM (top dose mostly 46.1 µM), for inactives: at the highest dose activity change, negative = inhibition, most hits filed as inhibitors. 330,000 compounds, 2.3% hits. AID 504467; note: potency is the fitted concentration of half-maximal effect; nearly all actives have a fitted effect of over 55% in size
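5-Fluorouridine DNA damage + compound/DMSO, 2,000 cells/well, 16 h, 37 °C/5% CO2. ONE-Glo, 30 min RT, luminescence. Readout = decrease in reporter signal.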
Sfp inh = blocks B. subtilis Sfp PPTase activity | AID 1490 | 310,000 compounds, 3.5% hits | Q9F4F7 | Biochemical Sfp PPTase activity, qHTS | Potency, µM, for the others: largest response in the series, negative = inhibition, usual class: inhibitors;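 note: the enzyme is Sfp with the accession as filed and its product quenches rhodamine fluorescence; potency is the fitted concentration of half-maximal effect; 0% = enzyme reaction without inhibitor and -100% = no enzyme wells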
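Reaction rates are the 30-min fluorescence difference (ex 525, em 598 nm) in wells containing 15 nM Sfp, 5 uM rhodamine-CoA and 12.5 uM BHQ-2-YbbR at pH 7.6 with 10 mM MgCl2.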
Giardia killer = Giardia lamblia killing; Giardia lamblia trophozoite viability; activity change, % at 7.66 µM, hits read low; 340,000 compounds, 0.15% hits; AID 540267; in the data active = activity change below about -80%; inconclusive = between about -30% and that limit;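 note: parasites exposed to compound for two days anaerobically before the ATP read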
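Giardia lamblia trophozoites (100 cells/well) were incubated with compounds for 48 h at 37 deg C under anaerobic conditions. Viability was read as ATP content by one-step luminescence after 15-30 min at room temperature.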
* = called active by the depositor; ? = inconclusive; nt = no result shown. Unless noted, calls come from the whole dose curve; as a rule, active = well fitted curve in the direction sought with a large enough effect; inconclusive = small, poorly fitted or top-dose-only effect, or another doubt; inactive = no such curve, though single readings can be large; an effect the other way counts as inactive or inconclusive. Unless noted, % is set by controls: 0 for no effect and ±100 for the full control effect.

SMILES	FBPA coupling cs	ELG1 DNA repair	Sfp inh	Giardia killer
COc1ccc(S(=O)(=O)Nc2cccc(-c3ccc4nncn4n3)c2)c(OC)c1	nt	2.3%	nt	9.1
COc1ccc(NC(=O)Cc2ccccc2)cn1	-2.9	7.5%	-0.8%	-19.7
COC(=O)c1ccc(N2CCN(c3ccccc3)CC2)nc1	-0.4	?	-2.5%	2.7
Cc1ccccc1NC(=O)OCc1ccccc1	0.8	?	25.0%	-14.5
O=C(O)c1c(Cl)cccc1Nc1ccccc1	nt	nt	nt	-9.0
CCC(CC)C(=O)Nc1nc(-c2ccc3c(c2)CCN3C(=O)C2CC2)c(C)s1	-3.1	20.6µM*	-1.0%	-17.8
COCCN(C(=O)COC(=O)CNC(=O)c1cccs1)c1c(N)n(Cc2ccccc2)c(=O)[nH]c1=O	nt	5.4%	nt	-1.9
Cc1ccc(C(c2sc3ncnn3c2O)N2CCC(C)CC2)cc1 (configuration not stated)	0.0	2.8%	10.2%	-3.1
COc1cc2c(C#N)c(N3CCCC3)nc(N)c2c(N)n1	-31.4*	11.7%	3.98µM*	13.5
COc1ccc(-n2nc(C(=O)NCC(=O)NCCc3ccc(OC)c(OC)c3)c3ccccc3c2=O)cc1	-1.3	16.4µM*	3.9%	2.5
C/C(Cn1nnc([N+](=O)[O-])n1)=N\NC(=O)c1ccccc1Cl	-40.0*	6.9%	?	?
Cc1nc2ccccn2c1C(=O)N/N=C/c1ccc([N+](=O)[O-])cc1	5.3	-0.8%	6.6%	2.8
CCOC(=O)c1nn(-c2ccc(C)c(C)c2)cc1O	-2.9	?	4.1%	-11.3
CN(C)c1cccc2c1c(NC(=O)Nc1ccccc1)nn2C	-31.0*	?	-3.4%	3.1
CCCCN(C(=O)CCN1C(=O)C2CC=CCC2C1=O)c1c(N)n(CCCC)c(=O)[nH]c1=O (configuration not stated)	nt	nt	nt	14.4
O=C(Nc1ccc(Cl)cc1)Nc1nnc(-c2ccncc2)s1	-0.5	3.66µM*	-11.6%	-3.8
CN(C)N1C(N)=C(C#N)C(c2cccs2)C2=C1CC(C)(C)CC2=O (configuration not stated)	-46.5*	0.0%	2.1%	-7.4
CCOc1ccc(C(=O)Nc2ccc(C(=O)N3CCOCC3)cc2)c(OCC)c1	nt	-0.2%	12.3%	-2.2
O/N=C(\Cn1ccnc1)c1ccccc1	nt	nt	nt	9.0
COCCCNC(=O)CCc1c(C)c2cc3c(C)coc3cc2oc1=O	0.2	0.1%	4.1%	-6.2
O=c1c(-c2ccccc2)nc2cncnc2n1Cc1ccccc1	4.2	nt	-0.1%	nt
O=P1(NC2CCCCC2)OCC2(CO1)COP(=O)(NC1CCCCC1)OC2 (configuration not stated)	nt	nt	nt	5.5
COc1ccc(S(=O)(=O)Nc2cccc(S(=O)(=O)N3CCCCC3)c2)cc1	nt	-3.5%	nt	3.4
Nc1c(C(=O)N/N=C/c2cccnc2)oc2nc(-c3ccco3)cc(-c3ccco3)c12	-7.3	2.91µM*	?	-2.8
COc1ncnc2c1NC1=C(S2)C(=NCCC(=O)O)CC(C)(C)C1	-48.1*	9.5%	14.1µM*	-9.5
SMILES	FBPA coupling cs	ELG1 DNA repair	Sfp inh	Giardia killer
Cc1ccc(NCC(=O)N/N=C\c2ccc([N+](=O)[O-])o2)cc1	0.1	?	5.9%	-106.1*
COc1ccccc1/C=N/NC(=O)CC(=O)NCc1ccccc1	-53.6*	?	11.0%	7.8
COC(=O)c1ccccc1NC(=O)c1cn(-c2ccc(C)c(C)c2)c(=O)c2ccccc12	0.7	9.2µM*	-8.4%	-2.0
COC(=O)[C@]1(C)N[C@H](CN(C)C(=O)Nc2ccc(Cl)cc2)[C@@H]2C(=O)N(C)C(=O)[C@@H]21	nt	12.0%	nt	7.5
COc1cc(NC(=S)N2CCN(C)CC2)c(OC)cc1Cl	-0.3	-4.1%	28.2µM*	7.6
COc1ccc(C(=O)NC2CCN(CC(=O)N3CCCCC3)CC2)cc1	-1.0	9.3%	-8.7%	1.1
Cc1ccc(CN(Cc2cc3cc4c(cc3[nH]c2=O)OCCO4)Cc2nnnn2Cc2ccco2)cc1	-4.7	23.1µM*	10µM*	-5.9
CN(C)CCCN(C(=O)c1ccc(S(=O)(=O)N2CCCCCC2)cc1)c1nc2ccc(F)cc2s1	nt	8.2µM*	-7.2%	4.8
CC(=O)OCC(=O)N1N=C(c2ccc3ccccc3c2)CC1c1ccccc1 (configuration not stated)	0.7	21.5%	25.1µM*	-18.6
CC1(C)CC(=O)/C(=C(\O)Cc2ccccc2)C(=NCCCCCC(=O)O)C1	4.8	?	1.5%	2.7
Nc1ncnc2c1ncn2[C@@H]1O[C@H](CNC(=O)[C@@H]2CCN2)[C@@H](O)[C@H]1O	nt	16.2%	nt	-9.2
CC/C(=C/c1sc2ccc(C)cc2[n+]1CCCS(=O)(=O)[O-])SC	0.5	13.2%	50.1µM*	10.4
COc1ccc(-n2c(SCC(=O)Nc3ccc(NC(C)=O)cc3)nc3c([nH]c4ccccc43)c2=O)cc1OC	nt	-9.8%	7.4%	-7.0
Cc1ccc(NC(=O)CN(C)C(=O)c2cccc(S(=O)(=O)N3CCc4ccccc43)c2)cc1	nt	-29.4%	nt	20.4
CCN(CCCNC(=O)CNC(=O)c1nn(-c2ccc(OC)c(OC)c2)c(=O)c2ccccc12)c1ccccc1	-0.1	10.3µM*	6.2%	8.6
CC(=O)c1sc2nc(C)c3c(c2c1N)CCCC3	-3.4	-3.6%	?	-1.9
CCOC(=O)Cc1csc(NC(=S)NC(=O)c2ccccc2)n1	3.3	10.0%	15.8µM*	9.0
Cc1ccc(C)c(N=Cc2cc3c(cc2[N+](=O)[O-])OCO3)c1	-40.1*	4.0%	?	-1.3
CCOC(=O)c1ccccc1NC(=O)c1cn(-c2ccc(C)c(C)c2)c(=O)c2ccccc12	-0.3	?	-2.7%	-8.3
Cc1nn(Cc2ccc(Cl)cc2)c(C)c1NC(=O)c1noc2c1CCCCC2	0.4	23.1µM*	-5.3%	-10.4
O=C(Nc1ccc(N2CCN(C(=O)c3ccccc3)CC2)cc1)c1ccc([N+](=O)[O-])o1	-9.9	?	6.7%	-99.9*
COc1cc2cc(CN(Cc3cccs3)C(=S)Nc3cccc(C)c3)c(=O)[nH]c2cc1OC	0.4	7.31µM*	22.6%	nt
COc1cc(-c2cc(C(=O)NCc3ccco3)c3ccccc3n2)cc(OC)c1OC	4.1	13µM*	-13.8%	12.3
O=[N+]([O-])c1cc(Cl)c(O)c2ncccc12	-20.9	?	-40.0%	-0.2

From PubChem BioAssay
